Experimental findings from PubChem BioAssay AID1259417 (TB Discovery Research, Infectious Disease Research Institute, 2018) are described below.

SMILES strings stand for the structures. Among all 1,100 compounds or so, about 760 (69%) were called active. The rule behind the calls is not given here. The set was probably picked from earlier hits. The list shows a part of the results.

The nature of this experiment: M. tuberculosis growth inhibition, HTS (AID 1259417).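 Note: bacteria grown with compound for 5 days at 37 °C.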 As to conditions: stronger effect = higher value, concentration not given here.
The mark [1] stands for this setting: M. tuberculosis DsRed fluorescence growth inhibition.
[2] abbreviates: M. tuberculosis growth inhibition.

The inhibition is the change of the read-out against control, counted positive when it falls. As to `O=C(Nc1nnc(-c2cc(Cl)ccc2Cl)o1)c1cccs1`, the inhibition by setting is: under setting [1], 83.8% (active); under setting [2], 82.4%.
Turning to `Cc1cc(C)cc(COc2ccc3c(C)c(CCC(=O)O)c(=O)oc3c2C)c1`, the inhibition under setting [1] was 13.5% (inactive) and the inhibition under setting [2] was -13.6%.
On the same counts, the results for `O=C(CC12CC3CC(CC(C3)C1)C2)Nc1cccc(Cl)c1` are 64.1% (active) and 34.5%.
With `COC(=O)CSc1nc2c(c(-c3ccc(C)o3)c1C#N)CCCC2`, the inhibition under setting [1] was 4.49% (inactive) and the inhibition under setting [2] amounted to -17%.
For the compound `CCOC(=O)CSc1n[nH]c(-c2ccc(Cl)cc2)n1`, the inhibition under setting [1] was 17.9% (active) and the inhibition under setting [2] stood at 58%.
On the same counts, the results for `Fc1cccc2sc(Nc3nc(-c4ccccn4)cs3)nc12` are 99.5% (active) and 101%.
`CCCCC(=O)Nc1nnc(-c2ccc(Br)cc2)o1`: the inhibition reads like this: under setting [1], 5.72% (inactive); under setting [2], 15.5%.
On the same counts, the results for `Cc1cc(NC(=O)c2ccc([N+](=O)[O-])o2)c(C)cc1I` are 88% (active) and 92%.
On the same counts, the results for `Cc1ccc(Cl)cc1N1CCN(CC(O)COc2ccc(C(=O)c3ccccc3)cc2)CC1` (stereo not given) are 16.7% (inactive) and 1.47%.
For `COc1ccc(Cn2c(=O)c3c(n4cnnc24)-c2ccccc2CC32CCCCC2)cc1`, in that order: 21.7% (inactive) and 2.83%.
Regarding `O=C(NCCSc1c[nH]c2ccccc12)c1cc2ccccc2oc1=O`, the inhibition was 20.8% (active) under setting [1] and 42.8% under setting [2].
For `CCN(CC)c1cccc(Oc2nc([N+](=O)[O-])nn2C)c1`, in that order: 96.8% (active) and 95.7%.
On the same counts, the results for `O=C(CCNc1cccc(Cl)c1)c1ccco1` are 97.7% (active) and 96.8%.
As for `Cc1ccc(-c2nnc(NC(=O)c3ccc([N+](=O)[O-])s3)o2)c(C)c1`, the inhibition is, setting by setting: under setting [1], 41.9% (active); under setting [2], 72.9%.
On the same counts, the results for `COC(=O)c1cc(NC(=O)CC23CC4CC(CC(C4)C2)C3)cc(C(=O)OC)c1` are 11.6% (inactive) and -29%.
For `COc1ccc(C2CC(c3c(-c4ccccc4)c4cc(Br)ccc4[nH]c3=O)=NN2C(=O)c2ccccc2)cc1` (stereo not given), in that order: 9.47% (inactive) and 8.15%.
For `COc1ccc(C)c2sc(N(CCCn3ccnc3)C(=O)c3cccs3)nc12`, in that order: 51.2% (active) and 44.6%.
In the case of `COc1cc(/C=C/c2ccc3c([N+](=O)[O-])cccc3n2)ccc1OCC(=O)O`, the inhibition is 89.6% (active) under setting [1] and 92.7% under setting [2].
On the same counts, the results for `COC(=O)CSc1cc(SCC(=O)OC)c(C#N)c(SCC(=O)OC)c1` are 28.8% (inactive) and 23.9%.
For the compound `COc1ccc2c(c1)CCC1Sc3ccccc3N=C21` (stereo not given), the inhibition under setting [1] is 1.21% (inactive) and the inhibition under setting [2] was found to be 17%.
On the same counts, the results for `CC12CCC(C(=O)Nc3ccc(OC(F)(F)F)cc3)(CC1=O)C2(C)C` (stereo not given) are 94.8% (active) and 81.6%.
For `COc1ccc(NC(=O)CC23CC4CC(CC(C4)C2)C3)cc1[N+](=O)[O-]`, in that order: 71% (active) and 49.1%.
On the same counts, the results for `Oc1cccc(Nc2nc(NCc3ccccc3)c3ccccc3n2)c1` are -1.72% (inactive) and -16.1%.
Take `O=C(CSc1nc2ccccc2c(=O)[nH]1)NCc1ccccc1`: the inhibition is 101% (active) under setting [1] and 100% under setting [2].
On the same counts, the results for `COc1ccc(OC)c(NC(=O)c2cc3cc(Cl)ccc3oc2=O)c1` are 12.1% (inactive) and 21.1%.
On to `CCOC(=O)COc1ccc2c(c1)c(C(=O)OCC)c(C)n2CC`, for which the inhibition under setting [1] is 51.2% (active) and the inhibition under setting [2] was 69.6%.
For `O=C(Nc1sc2c(c1C(=O)NCc1ccco1)CCC2)c1ccccc1[N+](=O)[O-]`, in that order: 3.29% (inactive) and -5.87%.
On the same counts, the results for `COc1cccc(C(=O)NC(=S)Nc2ccc(N3CCN(C(=O)c4cccs4)CC3)c(Cl)c2)c1` are 62% (active) and 11.5%.
As for `CC(Oc1ccc(C(=O)NCCc2ccccc2)cc1)C(=O)OCc1ccccc1` (stereo not given), the inhibition by setting is: under setting [1], 36.1% (active); under setting [2], 55.5%.
Regarding `N#Cc1ccc(-c2ccc(OCC(=O)Nc3cccnc3)cc2)cc1`, the inhibition under setting [1] was 43% (active) and the inhibition under setting [2] is 88.1%.
On the same counts, the results for `CC(NCC(O)COc1ccccc1C(C)(C)C)c1ccccc1` (stereo not given) are 61.1% (active) and 48.8%.
On the same counts, the results for `O=C(CCc1ccccc1)Nc1nnc(-c2ccc(Cl)s2)o1` are 10% (inactive) and 26.7%.
For `CCOC(=O)CSc1nc(C#N)c(SCC(=O)OCC)s1`, in that order: 31.4% (active) and 80.2%.
Consider `CCc1cc2c(=O)c(-c3ccc(OC)cc3)coc2cc1OCC(=O)OC`, for which the inhibition is 63.7% (active) under setting [1] and 86.9% under setting [2].
Regarding `CCOc1ccccc1NC(=O)CSc1nc2ccc(NC(=O)c3ccccc3Cl)cc2s1`, the inhibition is, setting by setting: under setting [1], -3.22% (inactive); under setting [2], -11.8%.
On the same counts, the results for `Cc1ccc(-c2csc3ncn(C(C)C(=O)OCc4ccccc4Cl)c(=O)c23)cc1` (stereo not given) are -5.81% (inactive) and 4.87%.
For `COc1ccccc1C1=Nc2cccc3cccc(c23)N1`, the inhibition runs as follows: under setting [1], 45.9% (active); under setting [2], 45.8%.
For the compound `COC(=O)C(Oc1ccc2c(c1)oc(=O)c1cc(OC)ccc12)c1ccccc1` (stereo not given), the inhibition was 27.2% (active) under setting [1] and 79.5% under setting [2].
With `CCOC(=O)CSc1nc(N)c(C#N)c(CC(C)C)c1C#N`, the inhibition under setting [1] is -5.9% (inactive) and the inhibition under setting [2] was -4.83%.
For `Clc1ccc(-c2nnc(SCc3ccon3)o2)c(Cl)c1`, in that order: 82.2% (active) and 64.9%.
For `C=CCOC(=O)COc1ccc2cc(-c3ccccc3)c(=O)oc2c1`, in that order: 93.1% (active) and 97%.
For `CC1=NN(C(=O)c2cccc(Cl)c2)C(O)(c2ccc(Cl)cc2)C1` (stereo not given), in that order: 13.7% (active) and 42.4%.
For `CN(Cc1nc2ccccc2c(=O)[nH]1)Cc1nc2ccsc2c(=O)[nH]1`, the inhibition was 97.2% (active) under setting [1] and 96.7% under setting [2].
Consider `Cc1cccc(Nc2nc(-c3ccccn3)cs2)n1`, for which the inhibition under setting [1] is 91.2% (active) and the inhibition under setting [2] is 97.6%.
For `Cc1cccc(N2CCN(c3ncnc4sc5c(c34)CCCC5)CC2)n1`, in that order: 7.93% (inactive) and -17.2%.
